# Results reported in the supplement of paper PMC4466236.
# The full ranking holds about 33,000 sequences; the median of “E-score (dimensionless, -0.5 to 0.5)” is about -0.058, and the highest 2% start at about 0.35. Many of the other results were omitted from the sample, so the highest values are more common in it than they were.
# Tested on: MvaT
# Assay: PBM 8-mer E-score (mean of HK and ME arrays) (E-score (dimensionless, -0.5 to 0.5)); higher = stronger relative binding preference
# Description: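 Protein binding microarray: GST-tagged full-length MvaT (P. aeruginosa PAO1) bound to two universal double-stranded 60-mer arrays (ME and HK), each with a constant 25-mer primer and a variable 35-mer region covering all 8-mers. The 8-mer E-score (rank-based, range -0.5 to 0.5, >0.45 = specific binding) is the mean of the two arrays.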
row,Sequence,PBM 8-mer E-score
1,GCATATAC,0.311
2,GTATAATA,0.416
3,GATTTGTA,0.205
4,TTATTGAA,0.279
5,AGTATAGG,0.0335
6,GCTTAATA,0.352
7,GATCGTGA,-0.153
8,TGCTCACA,-0.0823
9,AAGTTAAT,0.385
10,AAATTACT,0.308
11,CCGGCCTA,-0.174
12,AGTTTTAT,0.351
13,CATAATTA,0.421
14,AAAATACC,0.265
15,AATATAGC,0.343
16,CAGTTATG,0.189
17,CCTAATTA,0.358
18,GTATTTAA,0.368
19,ATAAGTTC,0.368
20,CCTTATTC,0.189
21,CCTGGGCC,-0.238
22,AACTGGTC,-0.0685
23,ACTAATAG,0.199
24,CTATATGC,0.227
25,CGCCTAAG,-0.113

row,Sequence,PBM 8-mer E-score
1,ACAAATAT,0.405
2,TATTTTCA,0.277
3,AATAGAAG,0.0707
4,CCTTTTGA,-0.074
5,GAATGTAA,0.232
6,GGAAATAA,0.31
7,ACATAATC,0.222
8,AGATAATG,0.295
9,AAAATATC,0.314
10,GCGTCGCC,-0.203
11,GCAATATA,0.414
12,AGTTCAGG,0.0672
13,CCGAGCGC,-0.231
14,CTTATATA,0.452
15,GCTCACAC,-0.19
16,ATTACTTC,0.348
17,AACAATAC,0.254
18,AATTGCTG,0.0923
19,ATATGTAA,0.309
20,TCATATAA,0.379
21,TGATAACA,0.16
22,CCGTAGGA,-0.216
23,CATTTAAG,0.287
24,AGAAGTTC,0.223
25,AACATTTG,0.103

row,Sequence,PBM 8-mer E-score
1,GACTATAA,0.316
2,ATCCAGAA,0.0751
3,AAATTAAG,0.361
4,CCGCACGA,-0.13
5,GACACACA,0.101
6,AGATATAC,0.155
7,GCTAGGAA,-0.167
8,AATACTAA,0.356
9,GTATAGTA,0.233
10,TATTCGGA,-0.000615
11,CCTAATAC,0.104
12,AAAAAATT,0.153
13,GAACGGGA,-0.0641
14,AATAACTA,0.348
15,GAAAGCGA,0.0347
16,ATACCAAG,-0.0486
17,AACTAATT,0.401
18,GGGCGCTA,-0.265
19,AGAATATC,0.195
20,ACCTTATA,0.266
21,GTTTATGA,0.208
22,GATAAATA,0.382
23,AAAAATAG,0.0973
24,GATTCAGA,-0.0136
25,ACAGGTCG,-0.216

row,Sequence,PBM 8-mer E-score
1,CTACAATA,0.244
2,AAAATTGT,0.269
3,CAATAAAC,0.254
4,CTTTGACC,-0.131
5,CACATAAA,0.179
6,AATCCCCG,-0.164
7,GTAGGGCA,-0.179
8,ATTATCTG,0.355
9,CATAGTTA,0.178
10,GCATACTA,0.186
11,GTGCAAAC,0.0651
12,AATAATCG,0.309
13,GAATTTCA,0.108
14,AGTAAAAT,0.308
15,GGATACGA,0.0766
16,AATAGACC,0.00124
17,CAACTCCA,-0.0538
18,CTATTTCA,0.00869
19,CAGTTCAC,-0.0234
20,AACTAATG,0.312
21,AGGAGAAC,-0.112
22,ATTTAACG,0.255
23,ACAGGGGT,-0.121
24,CTCATAAC,-0.0784
25,ATATTGTC,0.346

row,Sequence,PBM 8-mer E-score
1,CTATTTGC,0.148
2,CAGACAAA,0.0494
3,CGATATAC,0.219
4,TAATAGGA,0.222
5,GAGCTGAC,-0.316
6,AAATAGTG,0.136
7,ATATTAGC,0.352
8,ACTTGGTA,-0.109
9,GTTATAAA,0.345
10,CCTCACCC,-0.165
11,CAAACCTA,0.0792
12,CATATATC,0.398
13,GCTATTAC,0.121
14,AGCAGGCC,-0.328
15,CGGCTTGA,-0.132
16,TCTTATCA,0.177
17,CAATTTGG,0.0733
18,ATTTAACA,0.376
19,AAGTTATT,0.415
20,CAGGACAC,-0.248
21,CGCTTTAA,0.0497
22,GAAGTTAA,0.317
23,GCACCGCC,-0.175
24,GATCAATA,0.152
25,ACATAAAT,0.301

row,Sequence,PBM 8-mer E-score
1,CATAATAA,0.334
2,AACTGGGG,-0.149
3,AAAATTGA,0.224
4,CTAAAATA,0.353
5,TATATCAA,0.352
6,AAGCATAG,-0.033
7,GTCGTGAA,-0.22
8,ACTAATTC,0.227
9,AAAAATAA,0.403
10,CGCTTGCC,-0.327
11,ATTTTAAC,0.307
12,CATTTTTA,0.242
13,AAATAAGT,0.38
14,AGAATTAA,0.301
15,CACATATC,0.178
16,AAAAATTT,0.298
17,TACAATAA,0.328
18,ATTAACAA,0.381
19,GATATTTA,0.326
20,CTATAGAG,-0.125
21,AACTTAAT,0.381
22,ATTATCTA,0.269
23,CAGCTCGG,-0.199
24,AAAAAGTA,0.154
25,GATATGAA,0.156

row,Sequence,PBM 8-mer E-score
1,ATTATTCC,0.341
2,AATGTATA,0.366
3,GGACACGA,-0.163
4,CATATTAC,0.294
5,GGGTAGCA,-0.213
6,CGCCGGCA,-0.168
7,GGTTATTA,0.285
8,CCCTACAC,-0.212
9,CATTAGAA,-0.0258
10,CCTTTGAG,-0.158
11,AAAAAAAT,0.227
12,AGTTAACT,0.377
13,ACCCAAAC,0.192
14,ATAGAACG,0.0944
15,CTAACTTA,0.379
16,CACTTCGC,-0.174
17,TATCTGAA,0.238
18,CGATTTAA,0.238
19,GTAGTGCA,-0.115
20,TGCAAACA,0.106
21,GACTAATA,0.297
22,ATAATAAA,0.451
23,CAGTATTA,0.289
24,CATAATGG,0.178
25,CACTGCTC,-0.18
